Laboratory results: PubChem BioAssay
Entries with a potency or affinity are not part of this list. A number with no mark means an inactive call. Activity calls are given as the source filed them. The rule behind the calls is not given here.

Columns and labels:
[1] = A549 cell cytotoxicity, dose response, cytotoxicity control, plate reader, cherry-pick, antagonist series (AID 743412);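 note: 0% = neutral control wells and -100% = positive control wells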
[2] = HepG2 cell cytotoxicity, dose response, cytotoxicity control, plate reader, cherry-pick, antagonist series (AID 743416);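 note: 0% = neutral control wells and -100% = positive control wells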
[3] = molecular target: Melanocortin receptor 4 (Homo sapiens) (UniProt P32245); test: MC4R antagonists, dose response, counter-screen for LGR2 antagonist project, cell-based, plate reader, cherry pick (AID 743444)

Which results are given for `CCCCC(=O)N(C)c1c(C)nc2ccc(C(=O)N3CCCCC3)cn12`?
outcome [1]: inactive; outcome [2]: inactive; outcome [3]: inactive

Which results are given for `Cc1cccc(-n2ncc3c(N(C)C4CCCCC4)ncnc32)c1`?
outcome [1]: inactive; outcome [2]: inactive

Which results are given for `Cc1ccc(NC(=O)c2cnn(-c3ccccc3)c2C)cc1C`?
outcome [1]: inactive; outcome [2]: inactive

Which outcome [1] does the source give for `O=C(NCc1ccc(F)cc1)c1cc(C2CCCCN2S(=O)(=O)c2cccs2)on1` (stereo not drawn) here?
The outcome was “inactive”.

And the outcome [2]?
Its outcome is “inactive”.

And the outcome [3]?
Its outcome is “inactive”.

Which activity change, negative = cytotoxicity [1] does the source give for `CCOC(=O)Nc1ccc(N2CCOCC2)c(S(=O)(=O)Nc2ccc(Cl)cc2)c1` here?
Its activity change, negative = cytotoxicity is 19.4% [at 6 µM].

What about the outcome [2] of the same compound?
The outcome was “inactive”.

And the outcome [3]?
The outcome was “inactive”.

Which results are given for `Cc1ccccc1C(=O)Nc1nnc(-c2ccco2)s1`?
outcome [1]: inactive; outcome [2]: inactive

What does the source list for `COc1ccc(NC(=O)N(C)C[C@@H]2OCCCC[C@H](C)Oc3ccc(NC(=O)NC4CCCCC4)cc3C(=O)N([C@H](C)CO)C[C@@H]2C)cc1`?
outcome [1]: inactive; outcome [2]: inactive; outcome [3]: inactive

Which outcome [1] does the source give for `Cc1ccccc1S(=O)(=O)N1[C@H](C#N)[C@H](c2ccc(C#CC3CCCCC3)cc2)[C@H]1CO` here?
The outcome was “inactive”.

What about the outcome [2] of the same compound?
Its outcome is “inactive”.

For `CCc1nnc(NC(=O)CSc2nnc3ncccn23)s1`, which outcome [1] is on record?
The outcome was “inactive”.

What about the outcome [2] of the same compound?
The outcome was “inactive”.

And the outcome [3]?
The outcome was “inactive”.

With `OC1CCC(Nc2ccn3nc(-c4cccc(OCc5ccccc5)c4)cc3n2)CC1` (stereo not drawn) as the compound, how does the outcome [1] read?
Its outcome is “inactive”.

What about the outcome [2] of the same compound?
Its outcome is “inactive”.

For `COc1ccc(S(=O)(=O)N2CCN(C(=O)c3ccc(C)o3)CC2)cc1`, which outcome [1] is on record?
Its outcome is “inactive”.

And the outcome [2]?
The outcome was “inactive”.

And the outcome [3]?
Its outcome is “inactive”.

Which outcome [1] does the source give for `CC(=O)c1ccc(S(=O)(=O)N2CCC(NC(=O)Nc3cccc(F)c3)CC2)cc1` here?
The outcome was “inactive”.

What about the outcome [2] of the same compound?
Its outcome is “inactive”.

What about the outcome [3] of the same compound?
The outcome was “inactive”.

What does the source list for `Cc1ccc(-c2nnc(-c3ccccc3Br)o2)cc1`?
outcome [1]: inactive; outcome [2]: inactive

Which results are given for `CC(C)(C)NC(=O)c1cccc(NC(=O)c2ccc3c(c2)C(=O)N(C(C)(C)C)C3=O)c1`?
outcome [1]: inactive; outcome [2]: inactive; outcome [3]: inactive

Which outcome [1] does the source give for `CC1CN(C(=O)c2cccc(S(=O)(=O)Nc3cc(Cl)ccc3Cl)c2)CC(C)O1` (stereo not drawn) here?
The outcome was “inactive”.

What about the outcome [2] of the same compound?
The outcome was “inactive”.

And the outcome [3]?
The outcome was “inactive”.

With `C=CCn1c(SCC(=O)Nc2ncc(Cc3ccc(C)c(Cl)c3)s2)nnc1-c1ccncc1` as the compound, how does the outcome [1] read?
The outcome was “inactive”.

What about the outcome [2] of the same compound?
The outcome was “inactive”.

And the outcome [3]?
The outcome was “inactive”.

Which outcome [1] does the source give for `COc1ccccc1CNS(=O)(=O)c1ccc(N2CCCC2)cc1Br` here?
Its outcome is “inactive”.

And the outcome [2]?
The outcome was “inactive”.

And the outcome [3]?
The outcome was “inactive”.

With `O=C(NCc1ccco1)c1cc(NS(=O)(=O)c2cccc([N+](=O)[O-])c2)ccc1O` as the compound, how does the outcome [1] read?
The outcome was “inactive”.

And the outcome [2]?
Its outcome is “inactive”.

What about the outcome [3] of the same compound?
The outcome was “inactive”.

For `COc1ccc2c3c([nH]c2c1)[C@H](CO)N(C(C)=O)CC31CCN(C(=O)CN2CCOCC2)CC1`, which outcome [1] is on record?
The outcome was “inactive”.

And the outcome [2]?
The outcome was “inactive”.

And the outcome [3]?
The outcome was “inactive”.

For `C[C@H](CO)N1C[C@H](C)[C@H](CN(C)C(=O)Nc2ccc3c(c2)OCO3)OCCCC[C@H](C)Oc2ccc(NC(=O)NC3CCCCC3)cc2C1=O`, which outcome [1] is on record?
Its outcome is “inactive”.

And the outcome [2]?
Its outcome is “inactive”.

And the outcome [3]?
Its outcome is “inactive”.

With `O=C(CN1C(=O)c2ccccc2S1(=O)=O)c1ccc(F)c(F)c1` as the compound, how does the outcome [1] read?
The outcome was “inactive”.

What about the outcome [2] of the same compound?
The outcome was “inactive”.

Which results are given for `Cc1noc(C)c1S(=O)(=O)Nc1cccc2c1O[C@H](CN(C)C(=O)Nc1ccc(F)cc1)[C@H](C)CN([C@H](C)CO)C2=O`?
outcome [1]: inactive; outcome [2]: inactive; outcome [3]: inactive

For `Cc1ccnc(N2C(=O)c3ccccc3C2Nc2ccc3c(c2)OCCO3)c1` (stereo not drawn), which outcome [1] is on record?
The outcome was “inactive”.

What about the outcome [2] of the same compound?
Its outcome is “inactive”.

What about the outcome [3] of the same compound?
Its outcome is “inactive”.

What does the source list for `C[C@H](CO)N1C[C@H](C)[C@H](CN(C)C(=O)Nc2ccc(F)cc2)OCCCC[C@H](C)Oc2ccc(NC(=O)NC3CCCCC3)cc2C1=O`?
outcome [1]: inactive; outcome [2]: inactive; outcome [3]: inactive

Which outcome [1] does the source give for `Cc1cccn2c(CNCC3(c4ccccc4)CCCC3)c(C(=O)N3CCOCC3)nc12` here?
Its outcome is “inactive”.

And the outcome [2]?
The outcome was “inactive”.

And the outcome [3]?
Its outcome is “inactive”.

Which results are given for `COc1ccc(S(=O)(=O)Nc2ccc3c(c2)C(=O)N([C@H](C)CO)C[C@H](C)[C@H](CN(C)S(=O)(=O)c2ccc(F)cc2)OCCCC[C@@H](C)O3)cc1`?
outcome [1]: inactive; outcome [2]: inactive; outcome [3]: inactive

For `CO[C@@H]1CN(C)C(=O)c2ccc(NC(=O)C3CC3)cc2OC[C@@H](C)NC[C@@H]1C`, which outcome [1] is on record?
The outcome was “inactive”.

What about the outcome [2] of the same compound?
Its outcome is “inactive”.

What about the outcome [3] of the same compound?
Its outcome is “inactive”.

Which outcome [1] does the source give for `CC(C)c1ccc(NC(=O)N2CCN(S(=O)(=O)c3ccccc3)CC2)cc1` here?
Its outcome is “inactive”.

What about the outcome [2] of the same compound?
Its outcome is “inactive”.

What about the outcome [3] of the same compound?
Its outcome is “inactive”.

What does the source list for `CCOC(=O)C1=CCN(S(=O)(=O)c2ccccc2C)C1c1cccc(C)c1` (stereo not drawn)?
outcome [1]: inactive; outcome [2]: inactive; outcome [3]: inactive

For `O=S1(=O)CCOC[C@H](CC2CCCCC2)N1Cc1ccccc1F`, which outcome [1] is on record?
Its outcome is “inactive”.

What about the outcome [2] of the same compound?
The outcome was “inactive”.

And the outcome [3]?
The outcome was “inactive”.

For `C[C@@H]1CN([C@H](C)CO)C(=O)c2cc(C#CCN(C)C)cnc2O[C@@H]1CN(C)C(=O)CN1CCOCC1`, which outcome [1] is on record?
Its outcome is “inactive”.

What about the outcome [2] of the same compound?
Its outcome is “inactive”.

What about the outcome [3] of the same compound?
Its outcome is “inactive”.

What does the source list for `O=C(Nc1cc(S(=O)(=O)Nc2ccccc2Cl)ccc1O)c1ccc(F)cc1F`?
outcome [1]: inactive; outcome [2]: inactive; outcome [3]: inactive

For `CCc1ccc2ncc(S(=O)(=O)c3ccc(C)c(C)c3)c(N3CCCC3)c2c1`, which outcome [1] is on record?
Its outcome is “inactive”.

What about the outcome [2] of the same compound?
Its outcome is “inactive”.

And the outcome [3]?
Its outcome is “inactive”.

Which outcome [1] does the source give for `Cc1noc2ncnc(Sc3ccc(Br)cc3)c12` here?
Its outcome is “inactive”.

What about the outcome [3] of the same compound?
The outcome was “inactive”.

For `CCc1nnc2cccc(Cl)n12`, which outcome [1] is on record?
Its outcome is “inactive”.

And the outcome [2]?
Its outcome is “inactive”.

What about the outcome [3] of the same compound?
The outcome was “inactive”.

For `CC(C)N(C(=O)Nc1ccc2nsnc2c1)C(C)C`, which outcome [1] is on record?
Its outcome is “inactive”.

What about the outcome [2] of the same compound?
Its outcome is “inactive”.

And the outcome [3]?
Its outcome is “inactive”.

Which results are given for `COCC#Cc1ccc2c(c1)O[C@H](CN(C)S(=O)(=O)c1cccc(F)c1)[C@@H](C)CN([C@H](C)CO)S2(=O)=O`?
outcome [1]: inactive; outcome [3]: inactive

For `Cc1ccc(NC(=O)c2ncn(CC(=O)NCc3ccc4[nH]ccc4c3)n2)cc1C`, which outcome [1] is on record?
The outcome was “inactive”.

What about the outcome [2] of the same compound?
Its outcome is “inactive”.

And the outcome [3]?
Its outcome is “inactive”.

What does the source list for `CCn1cc(S(=O)(=O)Nc2cccnc2)cn1`?
outcome [1]: inactive; outcome [2]: inactive; outcome [3]: inactive

Which outcome [1] does the source give for `COc1ccc(N(CC(=O)NCc2cccs2)S(=O)(=O)c2ccc(C(C)=O)cc2)cc1` here?
Its outcome is “inactive”.

What about the outcome [3] of the same compound?
Its outcome is “inactive”.

For `C[C@H](CO)N1C[C@H](C)[C@@H](CN(C)CC2CCOCC2)Oc2ncc(Br)cc2C1=O`, which outcome [1] is on record?
The outcome was “inactive”.

What about the outcome [2] of the same compound?
The outcome was “inactive”.

And the outcome [3]?
The outcome was “inactive”.

For `COc1ccc(NC(=O)Nc2ccc3c(c2)CC(=O)N([C@@H](C)CO)C[C@@H](C)[C@H](CN(C)Cc2ccncc2)O3)cc1`, which outcome [1] is on record?
The outcome was “inactive”.

What about the outcome [3] of the same compound?
The outcome was “inactive”.

What does the source list for `CC(=O)c1c(C)[nH]c(C(=O)CN2C(=O)NC(C)(c3ccc(C)cc3)C2=O)c1C` (stereo not drawn)?
outcome [1]: inactive; outcome [2]: inactive; outcome [3]: inactive
